ARNT TACC3 PPI: ARNT/TACC3 interaction disruption; inhibition, % at 9.99 µM; AID 623870; AlphaScreen His-ARNT PAS-B/GST-TACC3 binding, luminescence; TACC3 fragment carries E629A point mutation; actives 0.66% (n = 390,000);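 active = mean inhibition of replicates at least 50% and at least half of replicates each reaching 50%; inconclusive = half or more replicates reach 50% but mean below 50%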;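 note: 0% = complete ARNT plus TACC3 wells and 100% = ARNT alone without TACC3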
sPLA2-III inh: Blocks human group III sPLA2 activity; Q9NZ20; QFRET BODIPY PC-A2 liposome hydrolysis, fluorescence; inhibition, % at 12.2 µM; actives 0.56% (n = 370,000); AID 743126;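 active = inhibition above mean plus 3 SD of compounds lying within the high and low control bounds, cut at about 19% in these data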;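 note: 0% = median of test compound wells and 100% = no enzyme DMSO wells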
AI-2 QS modul: modulates the Vibrio harveyi AI-2 quorum sensing system. Vibrio harveyi JMH597 AI-2 luminescence/OD600 ratio, 9 h; hits give low values; strain lacks LuxN and CqsS sensors; 0 = neutral-control median. activity change, % at 7.5 µM. actives 0.4% (n = 300,000); in the data active = activity change below about -75%, passing the limit was not always enough; inconclusive = no clear call, values can overlap the other calls;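 note: luminescence divided by OD600 gain over 9 h not by final OD600 alone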
Rin1 Abl inh: human Rin1-Abl interaction inhibition; AID 588664; TR-FRET Rin1/Abl binding, biochemical; inhibition, % at 7.35 µM; P00519+Q13671; actives 0.4% (n = 360,000); in the data active = inhibition above about 5%, passing the limit was not always enough
Numbers without * were called inactive; ? = inconclusive; / = no result shown. Rows were chosen to be rich in hits. Some 1.5% of all compounds tested hit in one or more screens of this group.

SMILES | ARNT TACC3 PPI | sPLA2-III inh | AI-2 QS modul | Rin1 Abl inh
Nn1c(SCc2ccccn2)nncc1=O | 56* | 4 | 11 | -4
COc1cccc(NC(=O)CCC(=O)Nc2cccc(OC)c2)c1 | -4 | -5 | 25 | -3
COc1cccc2sc(Nc3nc(-c4ccccn4)cs3)nc12 | 45* | / | 9 | 0
O=c1cc(CO)oc(C(Nc2ccccn2)c2ccc(F)cc2)c1O (stereo not drawn) | 0 | -8 | 17 | 3
CN(C)C(=O)c1ccc(-c2ccc([C@@H]3[C@H](CO)N4CCCCN(Cc5cncnc5)C[C@@H]34)cc2)cc1 | -2 | / | / | /
CC(=O)Nc1cccc(/C(C)=N/NS(=O)(=O)c2ccc(C)cc2)c1 | -6 | -2 | 25 | 4
CCOc1ccccc1-n1c(SCC(N)=O)nnc1-c1ccc(O)cc1 | 54* | -1 | 1 | 0
Cc1ccc(NC2=C(NCCO)C(=O)c3ccccc3C2=O)cc1 | 48* | -2 | 56 | -2
Cc1ccc(C(C)C)c(OCc2nc(-c3nonc3N)no2)c1 | -9 | -7 | -85* | -3
Cc1ccc(OCc2cc(C(=O)NCCc3cccnc3)no2)cc1C | -8 | -5 | -84* | 4
NC(=NCc1ccc2c(c1)OCO2)NC(=O)c1ccccc1 | 6 | -4 | -77* | 0
C[C@H](NC(=O)C[C@H]1C[C@@H]2c3cc(NC(=O)Nc4ccc(C(F)(F)F)cc4)ccc3O[C@@H]2[C@H](CO)O1)c1ccccc1 | 0 | / | / | /
O=C(NC(=S)N1CCN(C/C=C/c2ccccc2)CC1)c1ccco1 | 1 | 1 | 17 | 2
Cc1ccc(S(=O)(=O)N(C)C[C@H]2OCCCC[C@@H](C)Oc3ccc(NC(=O)c4ccncc4)cc3C(=O)N([C@H](C)CO)C[C@@H]2C)cc1 | -9 | / | / | /
Cc1cccc(NC(=O)c2ccc([N+](=O)[O-])o2)n1 | 1 | 2 | -89* | 1
Oc1cccc(NC(=S)N=Nc2c(O)[nH]c3ccccc23)c1 | 54* | 15 | 36 | -4
NC(c1csc(NC(=O)Nc2cccc(Cl)c2)n1)C1CCCCC1 (stereo not drawn) | / | 3 | / | 0
CN(c1ccc(Cl)cc1)c1cc(=O)n(C)c2ccccc12 | -4 | 0 | -1 | -4
O=C(O)CN1CCN(CC(=O)O)CCN(CC(=O)O)CCN(CC(=O)O)CC1 | 60* | 1 | 15 | 1
Cc1ccc(S(=O)(=O)Nc2cccc3cccnc23)cc1 | 50* | 11 | 25 | 5
COc1ccc(CN2C(=O)c3cccnc3C2=O)cc1S(=O)(=O)N1CC(C)CC(C)C1 (stereo not drawn) | 29* | 10 | 9 | 1
COc1ccc(C(N)c2nccc3cc(OC)c(OC)cc23)cc1OC (stereo not drawn) | 72* | / | -1 | 0
O=C(C[C@@H]1CC[C@H]2[C@@H](COC[C@H](O)CN2C(=O)Nc2cccc(Cl)c2)O1)NCC1CCCCC1 | -2 | / | / | /
O=C(N/N=C/c1ccccc1O)C(=O)N1CCCCCC1 | 67* | -9 | ? | 2
Cc1c(CC(=O)N[C@@H](C)C(=O)O)c(=O)oc2cc3occ(-c4ccccc4)c3cc12 | 48* | -11 | 13 | 0
SMILES | ARNT TACC3 PPI | sPLA2-III inh | AI-2 QS modul | Rin1 Abl inh
O=C(N[C@@H]1CC[C@H](CCn2cc(C3(O)CCCC3)nn2)O[C@@H]1CO)C1CC1 | -5 | / | / | /
Cc1ccc(SCC(=O)Nc2nnc(-c3ccco3)o2)cc1 | 48* | -5 | 19 | 2
Cc1ccc(C(=O)Cn2nnc(-c3ccccc3)n2)cc1 | 0 | -81 | -92* | 1
CN(C)c1ccc(O)c2c1CC1CC3C(N(C)C)C(=O)C(C(N)=O)=C(O)[C@@]3(O)C(=O)C1=C2O (stereo partly drawn) | 40 | 7 | -120* | 9
COc1cc(CCNC2=CC(=O)c3ncccc3C2=O)ccc1O | 37* | 1 | / | -7
Cc1nc(SCC(=O)Nc2cccc(Cl)c2)n[nH]1 | -10 | -7 | 4 | -2
Nc1cccc2nsnc12 | 23 | -9 | 21 | 0
CN1c2ccc(-c3ccc(C#N)cc3)cc2[C@@H]2[C@@H](CCN2C(=O)Nc2cccc(F)c2)[C@@H]1CO | -4 | / | / | /
CN(C)CC(=O)N1[C@@H]2c3ccc(C4=CCCC4)c(=O)n3C[C@H]1[C@H](CO)[C@H]2C(=O)NCC1CCCCC1 | -2 | / | / | /
COc1cc(/C=N/Nc2ccccn2)cc(OC)c1O | 66* | 5 | 25 | -1
COc1ccc(NC(=O)Nc2ccc3c(c2)C(=O)N([C@H](C)CO)C[C@@H](C)[C@H](CN(C)S(=O)(=O)c2ccccc2)OCCCC[C@@H](C)O3)cc1 | 18 | / | / | /
C[C@H](CO)N1C[C@H](C)[C@@H](CN(C)C(=O)c2ccncc2)OCCCC[C@H](C)Oc2ccc(NC(=O)c3ccccc3)cc2C1=O | -8 | / | / | /
COP(=O)(OC)C(Cc1ccccc1)NC(=O)CNC(=O)OCc1ccccc1 (stereo not drawn) | / | -1 | / | /
CCN(CC)CCC(c1ccc(N(C)C)cc1)c1c(OC)cc(OC)c2c(-c3ccccc3)cc(=O)oc12 (stereo not drawn) | 39* | 6 | / | 0
O=C(O)c1ccc(CSc2nnc(-c3ccncc3)n2-c2ccc(Br)cc2)cc1 | 1 | 7 | 14 | 3
COc1cc(C(=O)N=c2sccn2C)c([N+](=O)[O-])cc1OC | -8 | 4 | 4 | -1
COc1ccc(/C=C(\NC(=O)c2ccc(C)cc2)C(=O)NCCCn2ccnc2)cc1OC | 54* | 2 | 6 | -1
CC1(C)C(/C=C/C=C/C=C/C=C2\N(CCCCS(=O)(=O)O)c3ccc4ccccc4c3C2(C)C)=[N+](CCCCS(=O)(=O)[O-])c2ccc3ccccc3c21 | 65* | / | / | 9
O=C(NC[C@@H]1[C@@H](c2ccccc2)[C@@H](CO)N1Cc1ccccn1)C1CCCC1 | 16 | / | / | /
N=C1CCC(=N)c2c1c(O)c1ccccc1c2O | 51* | / | 10 | -3
Cc1[nH]c(=O)[nH]c(=O)c1/C=N/NC(=O)[C@H](C)N | 47* | -1 | -6 | -1
O=C(CSCc1ccc(Cl)cc1)Nc1ccc(O)cc1C(=O)O | 46* | -2 | 15 | 3
C/C(=N\Nc1nc(N)cc(Cl)n1)c1ccc(F)cc1 | 48* | -4 | -8 | 2
COCCNC(=O)c1c[nH]c2ccc(S(=O)(=O)N3CCOCC3)cc2c1=O | -1 | 1 | 13 | -5
O=S(=O)(c1ccc(Cl)nc1)N1CCOCC1 | 22* | 7 | / | 1
SMILES | ARNT TACC3 PPI | sPLA2-III inh | AI-2 QS modul | Rin1 Abl inh
O=C(NNC(=S)Nc1cccc(Cl)c1)c1ccccc1 | 16 | 17 | 13 | 0
Cc1cc(C(=O)N/N=C/c2cc(Cl)cc([N+](=O)[O-])c2O)c2ccccc2n1 | 76* | -3 | 10 | -5
C[C@@H]1CCCCO[C@@H](CN(C)CC2CCCCC2)[C@@H](C)CN([C@@H](C)CO)C(=O)c2cc(NC(=O)C3CCCCC3)ccc2O1 | 1 | / | / | /
Oc1c(Br)cc(Br)cc1CNc1cccc2cccnc12 | 113* | 8 | 54 | 4
C[C@H]1CN([C@@H](C)CO)C(=O)CCCn2cc(nn2)CO[C@H]1CN(C)Cc1ccc(Oc2ccccc2)cc1 | 0 | / | / | /
COc1ccc(S(=O)(=O)Nc2ccc3c(c2)CC(=O)N([C@H](C)CO)C[C@H](C)[C@@H](CN(C)S(=O)(=O)c2ccc(Cl)cc2)O3)cc1 | -11 | / | / | /
